Records with an inconclusive call do not appear. Activity calls are given as the source filed them. Calls follow the shape of the dose curve; as a rule, active = well fitted inhibition curve with a large enough effect; inconclusive = small, poorly fitted or top-dose-only effect; inactive = flat fitted curve, though single readings scatter.
What was measured:
Assay in all cases: qHTS profiling for inhibitors of Plasmodium falciparum proliferation (AID 504749); also: nearly all actives have a fitted effect of over 60% in size
Conditions in all cases: P. falciparum in erythrocytes, SYBR Green DNA, 72 h; series mostly up to 28.7 µM
3D7 = test system: 3D7
Method in brief: (§1)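 Parasite proliferation within erythrocytes, 72 h exposure. Endpoint: SYBR Green I fluorescence after overnight lysis at room temperature. Controls: 0.29 uM artemisinin, DMSO.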

CP215 = test system: CP215
Method in brief: as §1

CP217 = test system: CP217
Method in brief: as §1

CP250 = test system: CP250
Method in brief: as §1

CP256 = test system: CP256
Method in brief: as §1

CP260 = test system: CP260
Method in brief: as §1

CP286 = test system: CP286
Method in brief: as §1

CP291 = test system: CP291
Method in brief: as §1

CP315 = test system: CP315
Method in brief: as §1

CP335 = test system: CP335
Method in brief: as §1

DIV14 = test system: DIV14
Method in brief: as §1

DIV17 = test system: DIV17
Method in brief: as §1

Dd2 = test system: Dd2
Method in brief: as §1

FAB9 = test system: FAB9
Method in brief: as §1

GB4 = test system: GB4
Method in brief: as §1

JCK = test system: JCK
Method in brief: as §1

N140 = test system: N140
Method in brief: as §1

PC15 = test system: PC15
Method in brief: as §1

SC27B = test system: SC27B
Method in brief: as §1

TAB165 = test system: TAB165
Method in brief: as §1

Measured: Potency

N[C@@H](Cc1ccccc1)C(=O)O
inactive: all assays above

C[C@]12CC[C@H]3c4ccc(O)cc4CC[C@@H]3[C@H]1CC[C@@H]2OP(=O)(O)O
inactive: all assays above
